Source: PubChem BioAssay (several laboratories)
Y pestis TopoI: inhibitors of Yersinia pestis topoisomerase I; AID 504884; activity, % at 10 µM; Y. pestis Topo-I cleavage product accumulation, plate reader; 360,000 tested, 0.064% active; in the data active means activity above about 50%, passing the limit was not always enough
Mtb hypoxia inh: inhibitors of hypoxia-regulated fluorescent reporter in Mycobacterium tuberculosis | M. tuberculosis hypoxia-regulated fluorescent reporter, fluorescence | 300,000 tested, 0.1% active | fluorescence inhibition, % (concentration not given with the values); in the data active means fluorescence inhibition mostly above about 23%, no sharp cut-off; inactive means mostly below about 17%
PrPC surface inh: inhibitors of human cell surface prion protein PrPC | P04156 | TR-FRET read-out | inhibition, % at 13.8 µM | 370,000 tested, 0.43% active; in the data active means inhibition above about 24%; further: 0% = median of the test wells and 100% = reference compound wells
PrP 5UTR inh: inhibition of PrP 5' UTR reporter expression. cell-based PrP 5' UTR mRNA reporter, plate reader. inhibition, % (test concentration not listed). 340,000 tested, 0.35% active; in the data active means inhibition above about 52%; further: 0 = median of the neutral control wells
Mtb FBA inh: inhibitors of M. tuberculosis fructose-bisphosphate aldolase; purified M. tuberculosis FBA, fluorescence read-out; inhibition, % at 1 µM; 360,000 tested, 2.3% active;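 further: 0% = vehicle and 100% = reference inhibitor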
Target sequence (P9WQA3 whole entry, looked up): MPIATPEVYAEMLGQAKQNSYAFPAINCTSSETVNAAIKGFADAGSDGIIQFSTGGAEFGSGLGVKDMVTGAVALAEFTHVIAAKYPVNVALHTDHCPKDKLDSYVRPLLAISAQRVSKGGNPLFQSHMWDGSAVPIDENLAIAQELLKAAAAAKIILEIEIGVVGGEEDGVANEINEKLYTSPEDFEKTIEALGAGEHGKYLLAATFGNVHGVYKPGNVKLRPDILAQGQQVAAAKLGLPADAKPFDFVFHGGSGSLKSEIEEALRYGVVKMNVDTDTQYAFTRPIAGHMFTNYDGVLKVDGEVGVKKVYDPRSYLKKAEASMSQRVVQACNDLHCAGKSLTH
GDH-TPI counter-1: GDH-TPI coupled enzyme inhibition counter-screen; GDH-TPI coupled enzyme counterscreen, NADH absorbance; inhibition, % at 4.8 µM; 360,000 tested, 1.2% active; in the data active means inhibition above about 30%;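 further: 0% = DMSO wells and 100% = wells lacking the enzyme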
Mtb FBA confirm: confirmation of M. tuberculosis fructose-bisphosphate aldolase inhibitors; 5,600 tested, 78% active; inhibition, % at 1 µM; purified M. tuberculosis FBA, fluorescence read-out; shares compounds with Mtb FBA inh; AID 651616;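 further: 0% = vehicle wells and 100% = reference inhibitor wells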
GDH-TPI counter-2: inhibits GDH-TPI coupling enzymes, flagging Mtb FBA hits; shares compounds with Mtb FBA inh; GDH-TPI coupled enzyme counterscreen, fluorescence; inhibition, % at 1 µM; 5,600 tested, 81% active; in the data active means inhibition above about 10%
GDH-TPI dose: counter-screen for M. tuberculosis FBA inhibitors: GDH-TPI dose response. GDH-TPI coupled enzyme assay, fluorescence, artifact counterscreen. AID 652145. 170 tested, 79% active. IC50, µM. shares compounds with Mtb FBA inh; call rule not given here
An asterisk follows results filed as active; x = no result shown; + = active, no number. Hits are enriched below; roughly 3.8% of the tested compounds scored in any of these assays. Unless noted, no stated cut-off is given here; in the data, active means inhibition above about 27%; inactive means the rest.

SMILES	Y pestis TopoI	Mtb hypoxia inh	PrPC surface inh	PrP 5UTR inh	Mtb FBA inh	GDH-TPI counter-1	Mtb FBA confirm	GDH-TPI counter-2	others
CC(C)C(=O)Nc1ccc(-c2nnc(-c3ccccc3)o2)cc1	-4	8	4	-25	33*	-1	47*	36*
CC(C)NC(=O)C1Cc2c(-c3ccc4c(c3)OCO4)ccnc2O1 (stereo unspecified)	3	x	0	x	52*	4	111*	91*
Cc1c(C)c2ccc(OC(C)C(=O)N3CC[C@@]4(O)CCCC[C@H]4C3)c(C)c2oc1=O (stereo partly specified)	16	x	-2	-14	69*	9	53*	41*
CCN(CC)c1ccc(-c2nn3c(-c4ccccc4OC)nnc3s2)cc1	35	15	x	52	31*	24	52*	31*
CCOc1ccc(N=c2oc3cc(O)ccc3cc2C(=O)NCC2CCCO2)cc1 (stereo unspecified)	-1	7	-4	-19	56*	2	39*	36*
CCOC(=O)C1CCCN(C(=O)c2cc3c(=O)n4ccccc4nc3s2)C1 (stereo unspecified)	-8	-4	0	4	63*	16	10	-7
Cc1cc2ccccc2n1CCNC(=O)C(C)C	12	-3	5	31	4	6	x	x
COC(=O)C1=CN(CC2CCCO2)C=C(C(=O)OC)C1c1cc(OC)c(OC)c(OC)c1 (stereo unspecified)	7	15	-7	-26	52*	18	0	-5
c1csc(CNc2nc(Oc3ccncc3)c3sccc3n2)c1	0	x	0	x	43*	5	65*	51*
Cc1cc(=O)oc2c3c(ccc12)OC/C3=N/N	2	x	6	-34	94*	15	+	+
COc1ccc(-c2oc3ccc(-c4ccc(OC)nc4)cc3c2-c2ccc(OC)cc2)cc1	-5	9	-2	-16	0	-6	x	x
COc1ccc(C2CC2C(C)=NOC(=O)C2CC2)cc1 (stereo unspecified)	x	8	x	x	x	x	x	x
COc1ccc2cc3cc(C(=O)NC4CC4)sc3nc2c1	-2	10	-31	13	102*	23	130*	117*
Cn1c(-c2ccc(C=O)s2)nc2c3ccccc3c3ccccc3c21	-3	x	-5	2	53*	24	37*	37*
S=c1[nH]nc(-c2ccccc2)n1Cc1ccccc1	-9	x	3	8	2	15	x	x
COc1cc2c(cc1NCc1ccc3c(c1)OCO3)oc1ccccc12	4	x	6	-10	21	15	x	x
O=C(CNC(=O)C(=Cc1ccccc1)NC(=O)c1ccc(Br)cc1)OCc1ccccc1	x	3	x	x	x	x	x	x
CN(C)CCCNC(=O)N1c2ccccc2Sc2ccccc21	-5	9	-6	-18	59*	-14	+	+
CC(=O)NN1C(=O)c2ccccc2NC1c1ccccc1F (stereo unspecified)	6	0	-3	-6	34*	-3	81*	51*
S=c1[nH]nc(-c2cccs2)n1Cc1ccccc1	0	2	-9	-12	28*	-1	86*	59*
O=C(c1cc(-c2cccs2)nc2ccccc12)N1CCN(c2ccccc2)CC1	30	4	-4	-22	3	6	x	x
CSc1nccc(Oc2ccccc2Cl)n1	8	4	8	x	110*	-4	13	8	GDH-TPI dose=>10
CCOC(=O)c1c(-c2ccccc2)oc2ccc(OCC(O)CNCCN(C)C)cc12 (stereo unspecified)	-22	22	-1	-18	42*	7	1	-1
CC(CCc1ccco1)=NNC(=O)CNc1c(Br)cc(Br)cc1Br	x	21	x	x	x	x	x	x
COC(=O)c1cccc(NC(=O)c2cnoc2C)c1	8	-13	2	-22	31*	-2	95*	73*
SMILES	Y pestis TopoI	Mtb hypoxia inh	PrPC surface inh	PrP 5UTR inh	Mtb FBA inh	GDH-TPI counter-1	Mtb FBA confirm	GDH-TPI counter-2	others
CCCCn1c(NC(=O)c2ccccc2Cl)c(C#N)c2nc3ccccc3nc21	20	-5	3	-22	26	4	x	x
Nc1c(S(=O)(=O)c2ccccc2)c2nc3ccccc3nc2n1N=Cc1ccco1	x	-4	x	x	x	x	x	x
C[C@H](O)[C@@H]1C(=O)N2CCc3c([nH]c4ccccc34)[C@@H]2C[C@@H]1N(C)C(=O)c1ccco1	x	x	-10	x	67*	x	144*	132*
CCOC(=O)C(=NNc1cc(Cl)ccc1Cl)N1CC(C)OC(C)C1 (stereo unspecified)	x	15	x	x	x	x	x	x
COC(=O)c1cc2c(s1)-c1ccc(OC)cc1CC2	2	9	6	-89	109*	18	107*	94*
NNC(=O)c1sc(-c2ccccc2)cc1N	3	15	-8	-16	41*	10	-1	-3
COc1ccc(CC(=O)Nc2ccc(-c3cn4ccc(C)cc4n3)cc2)cc1	-1	10	12	-79	58*	5	168*	143*
CCCc1cc(=O)oc2cc(C)cc(OCC(=O)N3C[C@H]4C[C@@H](C3)c3cccc(=O)n3C4)c12	-6	x	-3	x	42*	10	167*	127*
N#Cc1c(N=Cc2cccs2)sc2c1CCCCC2	x	5	x	x	x	x	x	x
CCN(CC)c1ccc2c(Cl)c(Br)c(=O)oc2c1	1	17	x	3	7	16	x	x
COc1ccc2c(CN3CCCCCCC3)cc(=O)oc2c1	x	x	-7	x	82*	x	1	0
CC(/C=C/c1ccc(O)cc1)=N/O	2	x	4	-23	67*	12	-3	-3
C#CCOCCOCCOCCNc1nc(N2CCOCC2)nc(N2CCN(C(=O)CCCCCCCCCCNC(=O)C(CCSC)n3cc(CCO)nn3)CC2)n1 (stereo unspecified)	x	11	x	x	x	x	x	x
N#CCCn1cc(C=NNC(=O)c2ccncc2)c(-c2ccc(F)cc2)n1	x	12	x	x	x	x	x	x
O=C(CNC(=O)c1ccccc1Br)NN=Cc1cccs1	x	2	x	x	x	x	x	x
O=c1[nH]c2cc3c(cc2cc1CN(Cc1nnnn1CC1CCCO1)C1CCCC1)OCO3 (stereo unspecified)	3	x	-2	9	76*	12	33*	29*
COCCN1C=C(C(=O)OC)C(c2ccc(OC)c(OC)c2)C(C(=O)OC)=C1	-2	5	-4	-12	29*	10	135*	98*
C=C1CCN(C(C(=O)OCc2cccc(C)c2)C(C)C)S(=O)(=O)c2ccccc21 (stereo unspecified)	x	3	x	x	x	x	x	x
CSCC[C@H](NC(=O)c1cc2c([nH]c3ccccc32)c(-c2ccccc2)n1)C(=O)O	19	4	1	-16	47*	12	24	15*
CC(C)NC(=O)N(C)CC1Oc2c(NS(=O)(=O)c3ccccc3)cccc2C(=O)N(C(C)CO)CC1C (stereo unspecified)	x	10	x	x	x	x	x	x
O=C(NCc1cccnc1)C1CC=CC2CCN(Cc3ccccc3)C(=O)C21 (stereo unspecified)	x	-4	x	x	x	x	x	x
